According to PubChem BioAssay (Tox21):
“And” between values parts separate entries of the source, which are not always exact repeats. Equal entries are not always repeated. Records with an inconclusive call do not appear. A call without a number means that no potency is given here. Some compounds were tested as several samples or in several runs, with calls that do not always agree. The source made the active and inactive calls. Calls follow the shape of the dose curve; as a rule, active = well fitted curve in the direction sought with a large enough effect in the repeat runs; inconclusive = weak or mixed curves; inactive = no such curve, though single readings can be large; an effect the other way counts as inactive or inconclusive.

What was measured:
[1] = A CellTox Green Cytotoxicity Assay to monitor cytotoxicity in HEK293 cells - 32 hour (AID 1224881); also: nearly all actives have a fitted effect of over 40% in size; also: potency is read from the fitted curve at half-maximal effect
How it was run: (§1)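 Real-time, in one plate: 600 HEK293 cells/well with dead-cell DNA dye, pinned compound after 5 h, 37 C incubation over 40 h; viable cells give no appreciable fluorescence.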

[2] = A CellTox Green Cytotoxicity Assay to monitor cytotoxicity in HepG2 cells - 0 hour (AID 1224882); also: nearly all actives have a fitted effect of over 35% in size; also: potency is read from the fitted curve at half-maximal effect
How it was run: (§2)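 Cytotoxicity was tracked as dead-cell DNA fluorescence in HepG2 cells treated with test compounds at 37 C; each time-point value comes from one kinetic series spanning 0, 8, 16, 24, 32 and 40 h.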

[3] = A CellTox Green Cytotoxicity Assay to monitor cytotoxicity in HepG2 cells - 32 hour (AID 1224883); also: nearly all actives have a fitted effect of over 50% in size; also: potency is read from the fitted curve at half-maximal effect
How it was run: as §2

[4] = qHTS RealTime-Glo MT Cell Viability Assay in HEK293 cells - 24 hour (AID 1224886); also: nearly all actives have a fitted effect of over 50% in size; also: potency is read from the fitted curve at half-maximal effect
How it was run: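 HEK293 cells were seeded at 600 cells/well together with NanoLuc luciferase and cell-permeant prosubstrate, preincubated 5 h at 37 C/5% CO2, then given compound in DMSO by pintool. Luminescence from viable-cell prosubstrate reduction was read repeatedly over 40 h.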

[5] = qHTS RealTime-Glo MT Cell Viability Assay in HEK293 cells - 8 hour (AID 1224887); also: nearly all actives have a fitted effect of over 50% in size; also: potency is read from the fitted curve at half-maximal effect
How it was run: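 Kinetic, non-lysing viability readout. Seed HEK293 (600/well) with reagent, incubate 5 h at 37 C/5% CO2, pin 23 nL compound in DMSO, incubate at 37 C, read luminescence at 0, 8, 16, 24, 32, 40 h.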

[6] = A CellTox Green Cytotoxicity Assay to monitor cytotoxicity in HEK293 cells - 16 hour (AID 1224888); also: nearly all actives have a fitted effect of over 35% in size; also: potency is read from the fitted curve at half-maximal effect
How it was run: as §1

[7] = qHTS RealTime-Glo MT Cell Viability Assay in HepG2 cells - 0 hour (AID 1224889); also: nearly all actives have a fitted effect of over 50% in size
How it was run: (§3)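 HepG2 cells were seeded at 600 cells/well together with NanoLuc luciferase and a cell-permeant prosubstrate, preincubated 5 h at 37 C/5% CO2, then pin-dosed with compounds in DMSO. Nonlytic luminescence from viable cells was read at each time point.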

[8] = A CellTox Green Cytotoxicity Assay to monitor cytotoxicity in HepG2 cells - 8 hour (AID 1224890); also: nearly all actives have a fitted effect of over 45% in size; also: potency is read from the fitted curve at half-maximal effect
How it was run: as §2

[9] = qHTS RealTime-Glo MT Cell Viability Assay in HepG2 cells - 16 hour (AID 1224885); also: nearly all actives have a fitted effect of over 50% in size; also: potency is read from the fitted curve at half-maximal effect
How it was run: as §3

[10] = A CellTox Green Cytotoxicity Assay to monitor cytotoxicity in HEK293 cells - 8 hour (AID 1224884); also: nearly all actives have a fitted effect of over 35% in size; also: potency is read from the fitted curve at half-maximal effect
How it was run: as §1

Compound	Potency [1]	Potency [2]	Potency [3]	Potency [4]	Potency [5]	Potency [6]	Potency [7]	Potency [8]	Potency [9]	Potency [10]
CC(C)(c1ccccc1)c1ccc(Nc2ccc(C(C)(C)c3ccccc3)cc2)cc1	inactive	inactive	inactive	inactive	inactive	inactive	inactive	inactive		
O=C(O)Cn1cnnn1	inactive	inactive	inactive	inactive		inactive	inactive	inactive	inactive	
CCN(CC)CCOc1ccc(/C(=C(\Cl)c2ccccc2)c2ccccc2)cc1	28.1 µM (active) and 23.9 µM (active)	inactive	17.7 µM (active) and 21.3 µM (active)	12.6 µM (active) and 21.3 µM (active)		35.4 µM (active)	inactive	35.4 µM (active) and 21.3 µM (active)	31.6 µM (active) and 23.9 µM (active)	
[Cl][In]([Cl])[Cl]	inactive	inactive	inactive		inactive	inactive	inactive	inactive		
Oc1c(Cl)cc(Cl)cc1Sc1cc(Cl)cc(Cl)c1O	49.1 µM (active) and 43.6 µM (active) and inactive	inactive and 43.6 µM (active)	44.4 µM (active) and 43.6 µM (active) and inactive	21.9 µM (active)			inactive	inactive and 43.6 µM (active)		
Nc1ccc(O)cc1	inactive	inactive	inactive	40.4 µM (active) and inactive	40.4 µM (active) and inactive	inactive	inactive	inactive	57.1 µM (active) and inactive	
CN(C)c1ccc2nc3ccc(=[N+](C)C)cc-3sc2c1	inactive	inactive	inactive	2.36 µM (active) and 2.19 µM (active) and 2.68 µM (active)		inactive	inactive	inactive	14.9 µM (active) and 17.4 µM (active) and 19 µM (active)	
Clc1ccc2c(c1)C(N1CCNCC1)=Nc1ccccc1O2		inactive	49 µM (active) and 26.8 µM (active)	43.6 µM (active) and 26.8 µM (active)				inactive		inactive
CNCCC(Oc1ccc(C(F)(F)F)cc1)c1ccccc1 (stereo not given)		inactive	48.4 µM (active) and 16.9 µM (active)			23.9 µM (active)				26.8 µM (active)
CCC[C@H](N[C@@H](C)C(=O)N1[C@H](C(=O)O)C[C@@H]2CCCC[C@@H]21)C(=O)OCC	inactive	inactive	inactive	inactive		inactive	inactive	inactive	inactive	
CCc1ccc(C(c2ccc(CC)cc2)C(Cl)Cl)cc1		inactive	inactive		inactive	inactive	inactive	inactive	inactive	inactive
CNC1(C)C2CCC(C2)C1(C)C (stereo not given)	inactive			inactive	inactive	inactive	inactive		inactive	inactive
CC[C@H]1CN2CCc3cc(OC)c(OC)cc3[C@@H]2C[C@@H]1C[C@H]1NCCc2cc(OC)c(OC)cc21		inactive	49.2 µM (active) and 21.3 µM (active)	17.4 nM (active) and 47.7 nM (active)	874 nM (active) and 3.38 µM (active)	inactive	inactive	inactive	inactive	
Cc1ccnc2c1NC(=O)c1cccnc1N2C1CC1	inactive	inactive	inactive	inactive	inactive	inactive	inactive	inactive		
CCOc1ccccc1C(N)=O	inactive	inactive	inactive	inactive		inactive	inactive	inactive	inactive	
